Measured values as given in PubChem BioAssay AID1863 (Southern Research Specialized Biocontainment Screening …, 2009).
Out of some 300,000 compounds screened, about 480 (0.16%) were called active.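 Rule for the calls: active = inhibition over 29.93%, a cutoff 3 SD above the screen mean, later confirmed by dose response; inconclusive = inhibition over 29.93% but no dose response follow-up; inactive = inhibition at most 29.93% or unconfirmed.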 Not all results are given here. Potency and affinity values are given separately. Peptide text beside a SMILES is read from it. * marks the point of attachment. Boc = CC(C)(C)OC(=O)*

assay: PhoP-dependent GFP reporter repression – Salmonella Typhimurium, primary screen (AID 1863);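 note: 0% = low Mg2+ inducing control and 100% = high Mg2+ repressing control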; settings: S. Typhimurium PhoP-regulated promoter GFP reporter, 4 h; at 50 µM; active compounds read high

inhibition, inactive:
CC(C)(C)c1ccc(C(=O)N2CCC(C(=O)NCc3ccncc3)CC2)cc1 -6.15%
O=C(NCc1cccs1)c1cc(S(=O)(=O)N2CCCCC2)ccc1Cl 2.07%
COc1cc(C(=O)NCc2cccc3ccccc23)ccc1OCc1ccccc1 -2.04%
COc1ccc(/C(N)=N/O)c(OC)c1 -1.42%
Nc1ccc(-n2ccnc2)cc1 1.57%
CCCOc1ccc(Br)cc1CSC(=N)N 55.8%
COc1ccc(Br)cc1CSC(=N)N 5.81%
CCOc1ccc(CSC(=N)N)cc1[N+](=O)[O-] 41%
COc1ccc(CSC(=N)N)cc1[N+](=O)[O-] 5.38%
CCOc1ccc(Br)cc1CSC(=N)N 26.3%
CCCCOc1ccc(CSC(=N)N)cc1Cl 0.89%
C/C(=N\NC(=O)CNC(=O)c1ccc(F)cc1)c1ccco1 4.52%
Cc1ccc(NC(=O)N[C@@H](CC(C)C)C(=O)O)c(C)c1 -7.38%
O=C(NCc1ccccn1)Nc1ccccc1Cl -6.1%
CCN(CCN1CCCC1)C(=O)C1CCC(=O)N(CCCN2CCOCC2)C1 (centres undefined) 2.18%
CCCCCCn1c(N2CCCC2)nc2c1c(=O)[nH]c(=O)n2C 2.66%
O=C1CCCN1CCCNS(=O)(=O)c1ccccc1 10.7%
Cc1cc(C)nc(N/C(=N\S(=O)(=O)Cc2ccccc2)Nc2cccc(Cl)c2C)n1 8.54%
CC(C)(C)OC(=O)N1CCC[C@@H]1CO 1.69%
CC(C)CC(NC(=O)OC(C)(C)C)C(=O)NC(C(=O)N1CCCC1C(N)=O)C(C)C (stereo not drawn) (Boc-Leu-Val-Pro-NH2; configuration not given here) -6.98%
CCCC(=O)N1CC(=O)Nc2ccc(C)cc2C1c1ccccc1 (centres undefined) -6.57%
S=C(NCc1ccccc1)N1CCCCC1 0.84%
O=S(=O)(NCC(c1ccc2c(c1)OCO2)N1CCOCC1)c1ccc(Cl)cc1 (centres undefined) -2.72%
CC(=O)c1c(C)n([O-])c2ccc(C)cc2[n+]1=O 0.85%
O=[n+]1c2c(n([O-])c3cc(F)c(F)cc31)CCCC2 -5.91%
CC(=O)c1c(C)n([O-])c2cc(C)ccc2[n+]1=O -0.54%
COc1ccc2c(c1)[n+](=O)c(C(C)=O)c(C)n2[O-] 7.33%
Cc1ccc(NC2c3ncccc3C(=O)N2Cc2ccco2)c(C)c1 (centres undefined) -7.26%
O=C(CCSCCC(=O)N1CCCC1)N1CCCC1 0.69%
Cc1c(C)n2c(SCC(=O)NC3CCCCC3)nnc2[nH]c1=O 2.36%
CC(=O)c1c(N2CCN(c3ccc(F)cc3)CC2)nc(=S)n(Cc2ccccc2)c1C -9.08%
CCN(CC)CC(=O)Nc1ccc(-c2ccc(NC(=O)CN(CC)CC)c(OC)c2)cc1OC -5.12%
O=C(O)c1ccc(NC(=O)C(c2ccccc2)c2ccccc2)cc1 -7.69%
COc1cccc(C2c3[nH]c4ccccc4c3CCN2C(=O)Cn2cncn2)c1OC (centres undefined) -2.77%
CCN(CC)C(=O)Oc1nnc(SC(C)C)n1-c1ccc(Cl)cc1 -0.67%
O=C(Nc1nc(-c2ccccn2)cs1)c1ccc(Br)s1 8.88%
O=C(Nc1nc(-c2cccs2)cs1)c1ccc(Cl)s1 7.37%
CCOC(=O)c1c(C)[nH]c(C(=O)COC(=O)CNC(=O)c2ccccc2Cl)c1C -9.12%
Cc1occc1C(=O)NC(C)C(C)(C)C (centres undefined) 0.78%
Cc1ccccc1CSCCC(=O)NCCC1=CCCCC1 6.03%
Cn1nc(-c2ccc(Cl)cc2)nc2c(=O)n(C)c(=O)nc1-2 20.5%
Cn1c(=O)c(-c2ccccc2)nc2ccccc21 -3.46%
COc1ccc(CCNCC(O)Cn2c3ccccc3c3ccccc32)cc1OC (centres undefined) -4.43%
COc1ccccc1NCC(O)Cn1c2ccccc2c2ccccc21 (centres undefined) -3.61%
COc1ccc(NC(=O)C2=NN(C3CCS(=O)(=O)C3)C(=O)CC2)cn1 (centres undefined) 3.89%
O=C(CSc1oc(-c2cccs2)nc1S(=O)(=O)c1ccc(F)cc1)NCC1CCCO1 (centres undefined) -4.95%
CSC[C@H](NC(=O)Cc1c(C)c2cc3c(C)c(C)oc3cc2oc1=O)C(=O)N[C@@H](Cc1ccccc1)C(=O)O 5.06%
Cc1ccc(C(=O)Nc2ccccc2Sc2ccccc2)cc1 -6.94%
Cc1ccc(C(=O)CC(=O)c2ccccc2)cc1 6.5%
COc1cccc(NC(=O)CCC2CCN(C(=O)c3sccc3C)CC2)c1 -6.68%
O=C(CCNC(=O)c1ccc([N+](=O)[O-])cc1)NCCc1ccc(Cl)cc1 8.36%
COCCCn1c(=O)c2sccc2n2c(CCCC(=O)N(C)Cc3ccco3)nnc12 -1.76%
Cn1ccnc1SCC(=O)NC1CC1 6.54%
Cc1cc(Nc2ccccc2)nc(NCc2ccccc2)n1 19.9%
Cc1cc(Nc2cccc(F)c2)nc(NCc2ccccc2)n1 4.66%
Cc1[nH]c(=O)[nH]c(=O)c1S(=O)(=O)Nc1ccc(Cl)c([N+](=O)[O-])c1 5.49%
O=Cc1ccc2ccc3cccnc3c2n1 -0.13%
O=S1(=O)NC(=NCCc2ccccn2)c2ccccc21 10.3%
CCOC(=O)c1ccc2c(c1)NC(=O)C(N1CCN(c3ccc(OC)cc3)CC1)S2 (centres undefined) 8.89%
COc1ccc(N(C(=O)c2ccncc2)S(=O)(=O)c2cccs2)cc1 8.99%
Cc1ccccc1-n1c(SCC(=O)c2cc(C)n(C)c2C)nnc1-c1ccncc1 -15.5%
O=C(N/N=C/c1ccc[nH]1)c1ccc([N+](=O)[O-])cc1 5.92%
O=C(N/N=C/c1ccc[nH]1)c1cccc([N+](=O)[O-])c1 2.02%
Cn1c(CCCOc2ccc(Cl)cc2Cl)nnc1SCC(=O)Nc1ccc(F)c(Cl)c1 -2.33%
CCC(=O)c1ccc(OCC(=O)OCC(=O)c2cc(C)n(CC3CCCO3)c2C)cc1 (centres undefined) -5.94%
CCOC(=O)N1CCN(S(=O)(=O)c2ccc(C(=O)N(CCN(C)C)c3nc4ccc(Cl)cc4s3)cc2)CC1 14%
CCOc1c(Cl)cc(CNCc2ccncc2)cc1OC 2.05%
O=C(Nc1ncccc1O)C1CCN(S(=O)(=O)c2ccc3ccccc3c2)CC1 -9.16%
CCCCCCn1c2c(c(=N)c3c1CCC3)CCC2 12.9%
CCCCCn1c2c(c(=N)c3ccccc31)CCC2 12.1%
CCCCCCCn1c2c(c(=N)c3c1CCC3)CCCC2 5.7%
CCCn1c2c(c(=N)c3c1CCC3)CCCC2 -0.71%
CCCCn1c2c(c(=N)c3c1CCC3)CCC2 -14.8%
CCOC(=O)Cn1c2c(c(=N)c3ccccc31)CCC2 3.57%
CCn1c2c(c(=N)c3c1CCC3)CCC2 -5.05%
CCn1c2c(c(=N)c3c1CCC3)CCCC2 -3.7%
CCOn1c(SCC)nc2ccccc2c1=O 5.58%
CC(C)c1ccc(NC(=O)CCCN2C(=S)NC(C)(C)CC2C)cc1 (centres undefined) 3.65%
COC(=O)c1ccc(NC(=O)CN2CCN(c3ccccc3C)CC2)cc1 -8.21%
O=C(Nc1ccccc1)c1cc(S(=O)(=O)NCc2ccncc2)ccc1Cl -1.47%
CCc1c(C(=O)NNC(=S)NCC2CCCO2)csc1C (centres undefined) 8.11%
COc1ccc(OC)c(-c2csc(NC(=O)c3ccccc3F)n2)c1 -4.14%
Cc1cc(C)c2cc(C=O)c(Cl)nc2c1 3.78%
CCOC(=O)CN1CC23C=CC(O2)C(C(=O)NCc2ccc(C)cc2)C3C1=O (centres undefined) 10.7%
CC(C)CCNC(=O)C12CN(Cc3ccccc3)CC1C(c1ccc([N+](=O)[O-])cc1)=NO2 (centres undefined) 16.1%
COc1ccc(/C=C2\SC(=S)N(C(C)C(=O)NC3C=CS(=O)(=O)C3)C2=O)cc1 (centres undefined) -13.9%
CC(C(=O)NC1C=CS(=O)(=O)C1)N1C(=O)/C(=C\c2ccccc2)SC1=S (centres undefined) -3.24%
CC(C(=O)N(C)C1CCS(=O)(=O)C1)N1C(=O)/C(=C/c2ccc(F)cc2)SC1=S (centres undefined) 3.59%
CC(C(=O)NC1C=CS(=O)(=O)C1)N1C(=O)/C(=C/c2cccc(Cl)c2)SC1=S (centres undefined) 27.8%
Cc1nn(C)c(C(=O)N/N=C/c2cccc(Oc3ccccc3)c2)c1Br 8.95%
COc1ccc(CC(=O)N2CC3(C)CC2CC(C)(C)C3)cc1 (centres undefined) 1.16%
COc1ccc(F)c(CN2CCCC(CNS(=O)(=O)c3cccc4cccnc34)C2)c1 (centres undefined) -5.85%
CCCCCCCCCCCCCCCCn1cc[n+](C)c1 22.9%
CCCCCCn1ccc(=N)cc1 -2.46%
CCCC(=O)c1ccc(N2CCN(C(=O)OCC)CC2)c(F)c1 1.25%
O=C(N/N=C\c1ccc(O)c([N+](=O)[O-])c1)C1COc2ccccc2O1 (centres undefined) -12.2%
O=C(N/N=C\c1ccc(-c2ccccc2[N+](=O)[O-])o1)C1COc2ccccc2O1 (centres undefined) 6.06%
COc1cc(/C=N\NC(=O)C2COc3ccccc3O2)cc(OC)c1O (centres undefined) -4.27%
Cc1cc([N+](=O)[O-])cc(/C=N\NC(=O)C2COc3ccccc3O2)c1O (centres undefined) -5.46%
